This is part of a sample that, as a whole, favours compounds with a hit. Of some 83,000 tested, about 20% had one in any assay.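 Testing used 96-well plates and a 48-hour single-concentration exposure. Example: -40 means 40% of the starting cells died.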 Values without a mark were called inactive. Calls of active or inactive are those of the source. Rule for the calls: active = growth percent below 10; inactive = the rest.
What follows are compounds tested on SF-539 CNS (assay: NCI-60 one-dose screen, 48 h (100 = growth as untreated, 0 = no growth, -100 = all killed)). Details: 10 µM unless noted.

Row | Structure (SMILES) | growth
1 | CC1=C(C)C(=O)C(Nc2ccc(C)cc2)=C(Br)C1=O | 100%
2 | Cc1ccc(N2CCN(C3=C(Cl)C(=O)c4ncccc4C3=O)CC2)cc1 | 86.6%
3 | COc1ccc2[nH]cc(-c3nc(N)nnc3-c3cn(C)c4ccc(Br)cc34)c2c1 | 18.1%
4 | O=C(/C=C/c1ccccc1Cl)Nc1ncc(Cc2cc(Cl)ccc2Cl)s1 | 1.2% (active)
5 | CN(C)S(=O)(=O)c1ccc(-c2nc(C(Cl)Cl)nc3cc(-c4ccc(F)cc4)nn23)cc1 | 31.7%
6 | Fc1ccc(-c2cn3c(-c4c[nH]c5ccc(Br)cc45)csc3n2)cc1 | 34.3%
7 | C#Cc1nc(/C=C/CCCCCCC(=O)NO)cs1 | -89.4% (active)
8 | C#C[C@]1(O)CC[C@H]2[C@@H]3CC=C4c5sc(Nc6ncccc6C)nc5CC[C@]4(C)[C@H]3CC[C@@]21C | -56.4% (active)
9 | CC(C)=CCC[C@](C)(O)[C@H]1CC[C@]2(C)[C@@H]1CC[C@@H]1[C@@]3(C)CC[C@H](N)C(C)(C)[C@@H]3CC[C@]12C | 87.9%
10 | Cc1cc2nc3c4cc(C#N)ccc4n(CCN(C)C)c3nc2cc1C | -15.2% (active)
11 | N#Cc1c(-c2cccs2)cc(-c2cnccn2)nc1SCC(=O)N/N=C/c1ccncc1 | 97.6%
12 | CCOC(=O)c1cccc(NC2=C(Cl)C(=O)C(C)=C(C)C2=O)c1 | 95.8%
13 | c1ccc(-c2cn3c(-c4c[nH]c5ccccc45)csc3n2)cc1 | 81.9%
14 | Cc1cc(Br)ccc1-n1cc(C#N)c(N)c1C(=O)c1ccc(Br)cc1 | 97.4%
15 | Cn1cc(-c2cc3ncnc(Nc4ccc(NC(=O)Nc5cc(C(C)(C)C)on5)cc4)c3s2)cn1 | -47.8% (active)
16 | Nc1cc(C(=O)N/N=C\c2ccc(OC(F)F)c(OC3CCCC3)c2)nn1CC(O)c1ccccc1 (stereo not given) | 98.6%
17 | COc1ccc(C2CC(c3cccc(OCCCCOc4cccc(C5=NOC(c6ccc(OC)cc6)C5)c4)c3)=NO2)cc1 (stereo not given) | 111%
18 | O=C(COc1ccc(/C=C2\C(=O)Nc3ccc(Cl)cc32)cc1)Nc1ccc(Cl)cc1 | 75.3%
19 | Cn1cc(-c2nnc(N)nc2-c2c[nH]c3ccc(F)cc23)c2cc(Br)ccc21 | 7.43% (active)
20 | C[C@H](Nc1ncnc2ccc(-c3cnc(Cl)c(NS(C)(=O)=O)c3)cc12)c1ccccc1 | -42.8% (active)

Row | Structure (SMILES) | growth
21 | O=C(CSc1nc2ccccc2c(=O)n1CCc1ccccc1)Nc1ccc(S(=O)(=O)Nc2ccc(Cl)nn2)cc1 | 92.3%
22 | NS(=O)(=O)c1ccc(Nc2nc(N/N=C/C=C/c3ccccc3)nc(Nc3ccccc3)n2)cc1 | 39.4%
23 | O=C1[C@H]2Cc3c([nH]c4ccccc34)[C@H](c3ccc(Br)cc3)N2C(=O)CN1C1CCN(CC2CCCCC2)CC1 | 75.3%
24 | CCc1cc2c(cc1Cl)nc1c(=O)[nH]c(=O)nc-1n2CCOCC(C)(C)C | 84.2%
25 | COc1ccc(-c2nc(C#N)c(N3CCC(S(=O)(=O)N4CCOCC4)CC3)o2)cc1 | 97.5%
26 | COC(=O)c1ccc(NC2=C(Cl)C(=O)c3nc(C)ccc3C2=O)cc1 | 72.6%
27 | Cc1ccccc1N1CCN(C2=C(Cl)C(=O)c3ncccc3C2=O)CC1 | 78.9%
28 | CC[C@]12C=CCN3CC[C@@]4(c5ccc(OC)cc5N(C)[C@H]4[C@@](O)(C(=O)OC)[C@@H]1OC(=O)CCN1CCc4ccccc4C1)[C@@H]32 | 95.9%
29 | Cc1nc(N)sc1-c1csc(Nc2ccc(C(F)(F)F)cc2)n1 | 27.1%
30 | Cn1cc(-c2nnc(N)nc2-c2c[nH]c3ccc(Br)cc23)c2cc(Br)ccc21 | 102%
31 | C#C[C@]1(O)CC[C@H]2[C@@H]3CC=C4c5sc(N(C)c6ccccc6)nc5CC[C@]4(C)[C@H]3CC[C@@]21C | 48.7%
32 | NS(=O)(=O)c1ccc(Nc2nc(Nc3ccccc3)nc(N3N=C(c4ccc(Cl)cc4)CC3c3ccc(Cl)cc3)n2)cc1 (stereo not given) | 58%
33 | O=C(CCCCCCN1CC(=O)N2[C@@H](c3ccc(Cl)s3)c3[nH]c4ccccc4c3C[C@H]2C1=O)NO | 40.9%
34 | CCCCc1nc2c(N)nc3ccccc3c2n1Cc1cccc(CN)c1 | 5.63% (active)
35 | N#C/C(=C\c1ccc(-c2ccc(Cl)c(Cl)c2)o1)C(=O)Nc1ncc(Cc2ccc(Cl)cc2)s1 | 46.7%
36 | O=C(Nc1ccc(Cl)c(C(F)(F)F)c1)Nc1ccc2oc(=O)ccc2c1 | 63.3%
37 | COc1ccc2[nH]cc(/C=N/Nc3ccnc4cc(Cl)ccc34)c2c1 | -100% (active)
38 | O=C1Nc2ccccc2/C1=C/c1ccc(OCC(=O)c2ccccc2)cc1 | 90.6%
39 | NS(=O)(=O)c1nnc(/N=C/c2c(O)[nH]c3ccccc23)s1 | 96.3%
40 | COc1cc(/C=C2/C(=O)Nc3ccc(Cl)cc32)ccc1OCc1ccc(Cl)cc1 | 92.2%

— PubChem BioAssay (NCI)
